For 10 compounds, activation results are on record in PubChem BioAssay AID574 (The Scripps Research Institute Molecular Screening Center, 2007).

Molecules are shown by their SMILES. Screen size: about 65,000 compounds; about 450 (0.69%) were called active. For the sample, actives were picked, then their nearest neighbours and some compounds at random. Unmarked numbers belong to inactive results.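 Rule for the calls: active = activation above a set limit, the screen-wide mean activation plus 3 SD (cut at about 8.5% in these data); inactive = the rest.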

The target of this assay is 5-hydroxytryptamine receptor 1E (Homo sapiens) (UniProt P28566). The assay is described as follows: activation of human serotonin 5HT1E receptor – cell-based, HTS, primary screen (AID 574).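 Note: 100% = positive control agonist at 1 µM giving full maximal response.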 The following applies: CHO 5-HT1E Ga15 NFAT-bla reporter, FRET; at 6 µM; active compounds read high.
Chain of 5-hydroxytryptamine receptor 1E (Homo sapiens) (P28566 whole entry, looked up): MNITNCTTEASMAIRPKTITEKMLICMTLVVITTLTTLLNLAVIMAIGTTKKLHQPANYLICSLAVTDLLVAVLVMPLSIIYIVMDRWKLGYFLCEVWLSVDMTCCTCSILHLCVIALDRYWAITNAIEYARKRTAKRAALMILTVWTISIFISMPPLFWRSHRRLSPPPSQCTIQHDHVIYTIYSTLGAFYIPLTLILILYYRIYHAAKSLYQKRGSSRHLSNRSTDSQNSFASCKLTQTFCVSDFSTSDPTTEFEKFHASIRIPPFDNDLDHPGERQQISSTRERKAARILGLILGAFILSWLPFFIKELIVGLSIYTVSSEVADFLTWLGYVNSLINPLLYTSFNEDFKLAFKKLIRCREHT
For `c1ccc2sc(C3CCCNC3)nc2c1` (stereo not given), the activation is 98.8% (active). Next, `CCOP(=S)(OCC)SCOC(=O)NCC(=O)OC`: -0.2%. As to `COc1ccc(CN2CCN(c3ccccc3F)CC2)c(OC)c1`, the activation is 54.1% (active). Next, `COc1ccccc1CN1CCN(C(=O)Cc2ccccc2)CC1`: -0.5%. The result for `CC[N+]1(C)CCCC(OC(=O)C(O)(c2ccccc2)c2ccccc2)C1` (stereo not given) reads -0.1%. In the case of `Cc1ccc(P(=S)(c2ccc(C)o2)N2CCOCC2)o1`, the activation is -1.7%.

Turning to `CC(C)c1ccc(OCC(=O)N2CCN(C)CC2)c(Br)c1`, the activation was -1.2%. As to `CC(=NC1CCN(Cc2ccccc2)CC1)c1c(O)n(C)c(=O)n(C)c1=O`, the activation was 0%. Next, `Fc1cccc(F)c1CN1CCN(Cc2c(F)cccc2F)CC1`: 1.1%. Take `O=C1NC(=O)C(C/C=C/c2ccccc2)C(=O)N1`: the activation was 0.1%.
